# Experimental data reported in PubChem BioAssay.
# A number with no mark means an inactive call. Unless noted, no stated cut-off is given here; in the data, active means inhibition above about 37%; inactive means the rest.
# Test system: Hepatitis C virus NS3 helicase
# Assay: blockers of NS3h binding to ssDNA – biochemical, fluorescence polarization, LOPAC1280 library, primary screen (AID 687035)
# Settings: Purified HCV NS3 helicase, Cy5-dT15 ssDNA binding fluorescence polarization; hits give high values; concentration not given here
row,SMILES,inhibition
1,COc1cccc(OC)c1OCCNCC1COc2ccccc2O1 (stereo not drawn),-1%
2,O=C(O)C1=CCNCC1,-3%
3,CCCn1c(=O)c2[nH]c(C3CCCC3)nc2n(CCC)c1=O,0%
4,CN[C@H](CC(C)C)C(=O)N[C@H]1C(=O)N[C@@H](CC(N)=O)C(=O)N[C@H]2C(=O)N[C@H]3C(=O)N[C@H](C(=O)N[C@H](C(=O)O)c4cc(O)cc(O)c4-c4cc3ccc4O)[C@H](O)c3ccc(c(Cl)c3)Oc3cc2cc(c3O[C@@H]2O[C@H](CO)[C@@H](O)[C@H](O)[C@H]2O[C@H]2C[C@](C)(N)[C@H](O)[C@H](C)O2)Oc2ccc(cc2Cl)[C@H]1O,-5%
5,O=C(O)C1=CCCNC1,-3%
6,COc1cc(NS(C)(=O)=O)ccc1Nc1c2ccccc2nc2ccccc12,-8%
7,CC(=O)[C@H]1CC[C@H]2[C@@H]3CCC4=CC(=O)CC[C@]4(C)[C@H]3CC[C@]12C,-4%
8,O=C(O)c1cc(=O)c2ccccc2[nH]1,-6%
9,CC(C)C[C@H]1C(=O)N2CCC[C@H]2[C@]2(O)O[C@](NC(=O)[C@@H]3C=C4c5cccc6[nH]c(Br)c(c56)C[C@H]4N(C)C3)(C(C)C)C(=O)N12,2%

# Test system: not listed separately
# Assay: compounds altering Cy5-DNA-NS3h complex signal – biochemical, LOPAC1280, artefact control for HCV NS3 helicase inhibitor project (AID 687037; call rule not given here)
# Settings: Cy5-DNA-NS3h complex fluorescence interference counterscreen
row,SMILES,fluorescence ratio (interference)
1,COc1cccc(OC)c1OCCNCC1COc2ccccc2O1 (stereo not drawn),1
2,O=C(O)C1=CCNCC1,1
3,CCCn1c(=O)c2[nH]c(C3CCCC3)nc2n(CCC)c1=O,1
4,CN[C@H](CC(C)C)C(=O)N[C@H]1C(=O)N[C@@H](CC(N)=O)C(=O)N[C@H]2C(=O)N[C@H]3C(=O)N[C@H](C(=O)N[C@H](C(=O)O)c4cc(O)cc(O)c4-c4cc3ccc4O)[C@H](O)c3ccc(c(Cl)c3)Oc3cc2cc(c3O[C@@H]2O[C@H](CO)[C@@H](O)[C@H](O)[C@H]2O[C@H]2C[C@](C)(N)[C@H](O)[C@H](C)O2)Oc2ccc(cc2Cl)[C@H]1O,1
5,O=C(O)C1=CCCNC1,1
6,COc1cc(NS(C)(=O)=O)ccc1Nc1c2ccccc2nc2ccccc12,0.9
7,CC(=O)[C@H]1CC[C@H]2[C@@H]3CCC4=CC(=O)CC[C@]4(C)[C@H]3CC[C@]12C,0.9
8,O=C(O)c1cc(=O)c2ccccc2[nH]1,1
9,CC(C)C[C@H]1C(=O)N2CCC[C@H]2[C@]2(O)O[C@](NC(=O)[C@@H]3C=C4c5cccc6[nH]c(Br)c(c56)C[C@H]4N(C)C3)(C(C)C)C(=O)N12,0.9
